This is an account of results in PubChem BioAssay (NCI).

Compounds without any hit were thinned out: in the full panel of roughly 83,000, 20% have a hit.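 Testing used 96-well plates and a 48-hour single-concentration exposure. Example: -40 means 40% of the starting cells died.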 A number with no mark means an inactive call. Activity calls are given as the source filed them. The calls were made as follows: active = growth percent below 10; inactive = the rest.

The test relates to RPMI-8226 leukemia. The test can be described thus: NCI-60 one-dose screen, 48 h (100 = growth as untreated, 0 = no growth, -100 = all killed). The conditions noted are these: 10 µM unless noted.
For the compound `O=S(=O)(NCCNc1nccc(-n2cnc3ccccc32)n1)c1ccc(Br)cc1`, the growth was 79.7%. The value for `NS(=O)(=O)c1ccc(Nc2nc(N/N=C/c3ccccn3)nc(Nc3ccccc3)n2)cc1` was 36.6%. The value for `NC(N)=Nc1ccc(Oc2cccc(Nc3ccc(Br)c(C(F)(F)F)c3)c2)cc1` was -44.1% (active); that for `O=c1[nH]c2ccccc2cc1CSc1ccccc1Nc1nccc(-c2ccc(Cl)cc2)n1` was 94.5%; that for `COc1ccccc1C(=O)Nc1cccc2c1C(=O)C(=O)C=C2` was 88.3%.

`CCO/C=N/C1=C(C#N)C(c2ccc(F)cc2)c2sc3c(C)cccc3c2O1` (centres undefined): the growth is 12.8%. The value for `O=C(NNc1nc2cc(F)ccc2n2c(CN3CCCC3)ccc12)c1cnccn1` was 20.6%.

For the compound `COc1cc(-c2nn(C(C)(C)C)cc2-c2ccnc(NCCCNS(=O)(=O)c3ccccc3)n2)ccc1Cl`, the growth was 56.3%. On to `O=C(NCc1ncc[nH]1)c1ccc(-c2nc3ccc4[nH]ncc4c3c3c2CCCC3)cc1`, for which the growth was 45%.

For the compound `O=C(NNc1nc2cc(F)ccc2n2c(CO)ccc12)c1cnccn1`, the growth was 21%. Consider `O=[N+]([O-])c1cc(/C=N/Nc2nc(N/N=C/c3ccc(Cl)c([N+](=O)[O-])c3)nc(N3CCCCC3)n2)ccc1Cl`, for which the growth was -18.3% (active). The value for `COc1c(N2CC3CCCNC3C2)c(F)cc2c(=O)c(C(=O)N/N=C/c3ccccc3)cn(C3CC3)c12` (centres undefined) was 73.1%. The value for `O=C(CNc1nc(-c2cccc([N+](=O)[O-])c2)cs1)Nc1cccc(Cl)c1` was 98%; that for `O=S(=O)(NCCNc1nccc(-n2cnc3ccccc32)n1)c1ccc(C(F)(F)F)cc1` was 44.9%; that for `CC(C)(C)c1ccc(C(=O)Nc2sc3c(c2C(N)=O)CC/C(=N\O)C3)cc1` was -16.7% (active). The value for `CC(=O)c1nnn(-c2c(C(=O)n3nc(C)cc3C)sc(=S)n2-c2ccccc2)c1C` was 101%; that for `CNC(=O)c1c(NC(=O)c2ccccc2C(F)(F)F)sc2c1CCC(=O)C2` was -0.77% (active). Regarding `O=C(NNc1nc2cc(F)c(F)cc2n2cccc12)c1cnccn1`, the growth is 30.5%.

For the compound `COc1cc(Nc2c(C#N)cnn3cc(-c4cnn(CC(C)(C)O)c4)cc23)ccc1Cl`, the growth is 40.2%. The result for `CCCCCCCn1cc2c(N[C@H](C)c3ccccc3)ncnc2n1` reads 100%; that for `O=C(Cn1cc(-c2ccccc2)nn1)Nc1nc(-c2ccc(Cl)cc2)cs1`, 99.3%.

On to `CCOC(=O)C(=O)CC(=O)N1C(=S)NC(=O)C1CC(C)C` (centres undefined), for which the growth is 107%.

Take `O=C1Nc2ccccc2/C1=C/c1ccc(CO)n1-c1ccc(Cl)cc1`: the growth was 53.2%.

With `CCO/C=N/C1=C(C#N)C(c2ccc(OC)cc2)c2sc3c(CC)cccc3c2O1` (centres undefined), the growth is 12.7%. The result for `O=C1[C@@H]2Cc3c([nH]c4ccccc34)[C@H](c3c(Cl)cccc3Cl)N2C(=O)CN1C1CCN(CC2CCCCC2)CC1` reads 38.4%. The value for `Cc1nn(-c2ccccc2)c2ncnc(N/N=C/c3cccc(O)c3)c12` was 22.7%. The value for `CS(=O)(=O)Nc1cc(-c2ccc3ncc(C#N)c(NCc4cccc(F)c4)c3c2)cnc1Cl` was -24.2% (active). As for `Cc1ccc(-n2cc(/C=C/C(=O)c3ccc(O)cc3)c(-c3ccc(S(C)(=O)=O)cc3)n2)cc1`, the growth was 47.9%. For `CC1(C)NCCC[C@]2(C)[C@H]3C/C(=N\O)C4[C@@H]5C[C@@](C)(CO)CC[C@]5(C)CC[C@@]4(C)[C@]3(C)CC[C@@H]12` (some centres undefined), the growth is 111%. The result for `C#CCNC1CCC(c2csc(C#C)n2)=C1C` (centres undefined) reads -28.1% (active). The result for `NS(=O)(=O)c1ccc(Nc2nc(Nc3ccccc3)nc3nnc(SCC(=O)NC4CCCCC4)n23)cc1` reads 105%; that for `O=C(CNc1nc(-c2cccc([N+](=O)[O-])c2)cs1)Nc1cccc([N+](=O)[O-])c1`, -18.8% (active). The value for `O=C(CSc1nc2ccccc2c(=O)n1-c1ccc(Cl)cc1)N/N=C/c1ccc(N2CCCCC2)cc1` was 100%. For the compound `O=C(c1ccc(Cl)cc1)C1[C@H](c2ccc(Cl)cc2)[C@@H](c2ccccc2)NC12C(=O)Nc1ccccc12` (some centres undefined), the growth is 40.1%.

For `CC(=O)c1ccc(Nc2nc(SCC(C)C)nc(-c3ccc(F)cc3)c2C#N)cc1`, the growth is 118%.

Regarding `Fc1ccc(-c2cc3nc(C(Cl)Cl)nc(-c4ccc(F)cc4)n3n2)cc1`, the growth was 3.43% (active). The result for `CNc1ncc2cc(-c3ccc(-c4ncccc4F)cc3Cl)c(=O)n(CC3OCC(N)CO3)c2n1` (centres undefined) reads 96.1%; that for `C#C[C@]1(O)CC[C@H]2[C@@H]3CC=C4c5sc(-c6ccc7c(c6)OCO7)nc5CC[C@]4(C)[C@H]3CC[C@@]21C`, -15.3% (active); that for `C=CCn1c(SCC(=O)Nc2ccc(C(=O)/C=C/c3ccc(C)cc3)cc2)nnc1-c1c[nH]c2ccccc12`, 34.9%.
